Experimental data taken from PubChem BioAssay.
A number with no mark means an inactive call. How the calls were made is not given here.

Biological target: Pantothenate synthetase (Mycobacterium tuberculosis (strain ATCC 25618 / H37Rv)) (UniProt P9WIL5)
Assay: Coupled enzyme confirmation of inhibitors against recombinant Mtb PanC (AID 375);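 further: 0% = full reaction with vehicle and 100% = no enzyme background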
Conditions: coupled enzyme assay; at 10 µM, hits give high values

Chain of Pantothenate synthetase (Mycobacterium tuberculosis (strain ATCC 25618 / H37Rv)) (P9WIL5 whole entry, looked up): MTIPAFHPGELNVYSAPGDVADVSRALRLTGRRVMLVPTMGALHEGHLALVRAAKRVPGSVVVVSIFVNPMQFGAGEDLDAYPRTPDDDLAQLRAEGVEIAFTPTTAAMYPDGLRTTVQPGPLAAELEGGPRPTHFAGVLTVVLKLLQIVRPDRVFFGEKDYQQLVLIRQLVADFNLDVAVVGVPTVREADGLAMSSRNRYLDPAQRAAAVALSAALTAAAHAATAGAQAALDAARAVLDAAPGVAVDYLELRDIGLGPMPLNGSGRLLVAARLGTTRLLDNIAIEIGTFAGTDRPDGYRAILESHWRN

SMILES | inhibition [%]
Cc1noc(/C=C/N(C)C)c1S(=O)(=O)N1CCc2ccccc21 | 0
Cc1ccc(CCNC(=O)C2CCN(S(=O)(=O)c3ccc4c(c3)CCC(=O)N4)CC2)cc1 | 0
CCCOc1ccc([C@@H]2C3CN(C(=O)OCC)CC=C3C(C#N)=C(N)C2(C#N)C#N)cc1OC (some centres undefined) | 1
O=C(CCSc1nc(-c2ccco2)cc(C(F)(F)F)n1)Nc1ccc2c(c1)OCO2 | 0
COc1ccc(CN(CCN(C)C)c2ccccn2)cc1 | 4
COc1ccc(-c2ccc(-c3noc(-c4ccccc4OC)n3)c(OC)n2)cc1 | 0
COc1ccc(Nc2nc(OC)nc(N3CCN(c4ccc(OC)cc4)CC3)n2)cc1 | 1
COc1cc(C(=O)Nc2ccc3c(c2)C(=O)N(CCC(=O)O)C3=O)cc(OC)c1OC | 0
Cc1ccccc1-n1c(=O)cc(NCc2ccc3c(c2)OCO3)[nH]c1=O | 2
Cc1ccc(C2C3CN(C(C)C)CC=C3C(C#N)=C(N)C2(C#N)C#N)cc1 (centres undefined) | 0
CN(C)C(=O)N1CCN(C(=O)c2ccco2)CC1 | 0
COc1ccc(N2C(=O)C3CCCN3C2c2ccc(F)cc2)cc1Cl (centres undefined) | 1
CC1=C(C(=O)NCc2ccco2)C2(CCC(C)CC2)OC1=O (centres undefined) | 4
CC(=O)c1c(NCCc2ccccc2)cc(C)oc1=O | 0
CCn1c(=N)n(CC(=O)C23CC4CC(CC(C4)C2)C3)c2ccccc21 | 0
CC(C)(Oc1ccc(Cl)cc1)C(=O)NC1CCSC1=O (centres undefined) | 0
Cc1ccc(Cn2c(NCCc3ccccc3)nc3c2c(=O)n(C)c(=O)n3C)cc1 | 4
CC(C)(C)C(=O)N=C1SC2CS(=O)(=O)CC2N1c1ccc2c(c1)OCO2 (centres undefined) | 0
CCN(CC)CCNC(=O)c1cc(S(C)(=O)=O)ccc1OC | 0
CCc1nnc(NC(=O)C2CCCN2S(=O)(=O)c2ccc(C)cc2)s1 (centres undefined) | 2
Cc1cc2c(c(=O)n1CCc1ccccc1)C(C(C)C)C(C#N)=C(N)O2 (centres undefined) | 5
CCOc1ccc2c(c1)c1nnc(SCC(=O)N3CCC(C)CC3)nc1n2C | 1
CN(C)c1cccc(N=C2C=C(N3CCOCC3)CC(C)(C)C2)c1 | 0
Cc1ccccc1CSc1nnc(C)c(=O)[nH]1 | 0
